Results published in PubChem BioAssay (EPA / NIEHS).
Active and inactive are the calls of the source. How the source made its calls: active means hit-call score of the fitted dose curve at least 0.9, where 1 is the maximum; inactive means score below 0.9.

Assays:
[1] = read-out: Monocyte Chemoattractant Protein-1 (MCP1), CCL2 (gene 6347); assay: BSK_LPS_MCP1: BioMAP Diversity Plus: LPS Assay for Monocyte Chemoattractant Protein-1 (MCP1) Biomarker Activity (AID 2283081); details: primary human HUVEC with PBMC; actives raise or lower the signal;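 on AC50: co-culture stimulated with LPS; secreted MCP-1 protein quantified by ELISA in culture supernatant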
Summary of the method: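 Secreted MCP-1 read by ELISA at 24 h post-dosing in an LPS-activated co-culture of endothelial cells with peripheral blood mononuclear cells. Fits run in both directions, DMSO as baseline; parallel SRB staining tracks overt cytotoxicity.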

[2] = BSK_LPS_PGE2: BioMAP Diversity Plus: LPS Assay for Prostaglandin E2 (PGE2) Biomarker Activity (AID 2283082); details: primary human HUVEC with PBMC; actives raise or lower the signal;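 on AC50: secreted prostaglandin E2 measured by ELISA in LPS-stimulated co-culture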
Summary of the method: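 LPS-activated HUVEC/PBMC co-culture; cmpd dosed, 24 h; PGE2 by ELISA; bidirectional fit vs DMSO; SRB (0.1%, TCA-fixed, 560 nm) in parallel plates for overt cytotox.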

[3] = read-out: Macrophage colony-stimulating factor (MCSF), CSF1 (gene 1435); assay: BSK_LPS_MCSF: BioMAP Diversity Plus: LPS Assay for Macrophage colony-stimulating factor (MCSF) Biomarker Activity (AID 2283083); details: primary human HUVEC with PBMC; actives raise or lower the signal
Summary of the method: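 Bidirectional fitting against DMSO was applied to M-CSF levels read by ELISA at 24 h post-dose. The system pairs human umbilical vein endothelium with peripheral blood mononuclear cells; parallel SRB staining tracked cytotoxicity.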

[4] = read-out: Tissue Factor, F3 (gene 2152); assay: BSK_LPS_TissueFactor: BioMAP Diversity Plus: LPS Assay for Tissue Factor Biomarker Activity (AID 2283084); details: primary human HUVEC with PBMC; actives raise or lower the signal
Summary of the method: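 Compound was added to an endothelial cell/PBMC co-culture, and after 24 h tissue factor (CD142) was read by ELISA. Gain or loss of signal was fitted against a DMSO baseline, and parallel SRB staining (560 nm) tracked overt cytotoxicity.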

[5] = read-out: Tumor necrosis factor (Homo sapiens) (UniProt P01375); assay: BSK_LPS_TNFa: BioMAP Diversity Plus: LPS Assay for Tumour Necrosis Factor alpha (TNFa) Biomarker Activity (AID 2283085); details: primary human HUVEC with PBMC; actives raise or lower the signal
Summary of the method: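 Read-out is ELISA of TNFa in primary human endothelial cell–PBMC co-cultures at 24 h after compound. Activity in either direction was fitted against DMSO.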

[6] = read-out: Vascular cell adhesion molecule 1 (VCAM1), VCAM1 (gene 7412); assay: BSK_LPS_VCAM1: BioMAP Diversity Plus: LPS Assay for Vascular cell adhesion molecule 1 (VCAM1) Biomarker Activity (AID 2283086); details: primary human HUVEC with PBMC; actives raise or lower the signal
Summary of the method: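 HUVEC + PBMC co-culture, LPS system; compound 24 h; VCAM-1 by ELISA; bidirectional fit vs DMSO control; parallel SRB (0.1%, TCA-fixed, 560 nm) for cytotoxicity.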

CD38, CD38 (gene 952) = assay: BSK_SAg_CD38: BioMAP Diversity Plus: SAg Assay for CD38 Biomarker Activity (AID 2283087); details: primary human HUVEC with PBMC; actives raise or lower the signal
Summary of the method: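 Human HUVEC plus PBMC co-culture stimulated with superantigen; CD38 measured by ELISA 24 h after chemical dosing. Fluorescence read-out, bidirectional fit against DMSO; cytotoxicity tracked in parallel by SRB and Alamar Blue.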

CD40, CD40 (gene 958) = assay: BSK_SAg_CD40: BioMAP Diversity Plus: SAg Assay for CD40 Biomarker Activity (AID 2283088); details: primary human HUVEC with PBMC; actives raise or lower the signal
Summary of the method: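 CD40 is measured by fluorescence ELISA in an endothelial/PBMC primary human co-culture at 24 h post-dose. Fitting is bidirectional, DMSO baseline. Parallel SRB staining (560 nm) flags cytotoxicity.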

CD69, CD69 (gene 969) = assay: BSK_SAg_CD69: BioMAP Diversity Plus: SAg Assay for CD69 Biomarker Activity (AID 2283089); details: primary human HUVEC with PBMC; actives raise or lower the signal;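 on AC50: cell surface CD69 protein quantified by ELISA with fluorescence detection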
Summary of the method: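 Primary human vascular co-culture (umbilical vein endothelium with peripheral blood mononuclear cells) exposed to test chemical for 24 h. CD69 levels quantified by fluorescence ELISA; DMSO served as negative control for bidirectional fitting.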

[7] = read-out: Monocyte Chemoattractant Protein-1 (MCP1), CCL2 (gene 6347); assay: BSK_SAg_MCP1: BioMAP Diversity Plus: SAg Assay for Monocyte Chemoattractant Protein-1 (MCP1) Biomarker Activity (AID 2283090); details: primary human HUVEC with PBMC; actives raise or lower the signal
Summary of the method: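 MCP-1 levels in the endothelial–PBMC SAg co-culture were quantified by ELISA at 24 h post-dosing; both increases and decreases versus DMSO scored. Cytotoxicity monitored by SRB total protein in parallel cultures.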

[8] = BSK_SAg_PBMCCytotoxicity: PBMC Cytotoxicity Assessment in the BioMAP Diversity Plus: SAg Assay (AID 2283093); details: primary human HUVEC with PBMC;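 further: PBMC viability measured as Alamar Blue reduction fluorescence at 546/580 nm; fitted both ways against DMSO so a hit may be loss or gain of signal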
Summary of the method: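 HUVEC/PBMC co-culture; PBMC exposed to chemical 1 h before SEB and TSST-1 activation (20 ng/mL each), incubated 90 h, then Alamar Blue 6 h, fluorescence 546/580 nm. Bidirectional fit versus DMSO baseline.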

[9] = read-out: Interleukin-8 (IL8), CXCL8 (gene 3576); assay: BSK_SAg_IL8: BioMAP Diversity Plus: SAg Assay for Interleukin-8 (IL8) Biomarker Activity (AID 2283094); details: primary human HUVEC with PBMC; actives raise or lower the signal
Summary of the method: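 ELISA read-out of IL-8 in a primary human vascular co-culture (umbilical vein endothelium plus PBMC), taken 24 h after compound addition. Values derive from bidirectional fits against DMSO negative controls.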

[10] = BSK_SAg_Proliferation: Cell Proliferation Assessment in the BioMAP Diversity Plus: SAg Assay (AID 2283095); details: primary human HUVEC with PBMC;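 further: relative cell number as total protein by SRB absorbance in sub-confluent culture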
Summary of the method: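 Cells (endothelium plus PBMC, human primary) were dosed with chemical, cultured 96 h, fixed in 10% TCA and stained with 0.1% SRB. Absorbance at 560 nm gave relative protein, fitted bidirectionally relative to DMSO.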

[11] = BSK_SAg_SRB: Viability Assessment in the BioMAP Diversity Plus: SAg Assay (AID 2283096); details: primary human HUVEC with PBMC;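 further: cells read one day after compound addition; hits may be either gain or loss of signal compared with DMSO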
Summary of the method: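 Human umbilical vein endothelial cells co-cultured with PBMC, read 24 h after compound dosing. Total protein measured by sulforhodamine B staining (0.1% SRB after 10% TCA fixation, absorbance 560 nm); bidirectional fit versus DMSO baseline.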

[12] = read-out: E-selectin (Homo sapiens) (UniProt P16581); assay: BSK_SAg_Eselectin: BioMAP Diversity Plus: SAg Assay for Eselectin Biomarker Activity (AID 2283091); details: primary human HUVEC with PBMC; actives raise or lower the signal
Summary of the method: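 Cell-surface E-selectin is read by ELISA at 24 h in the SAg co-culture of HUVEC and PBMC. Curves are fitted in both directions relative to DMSO. Parallel SRB total-protein staining tracks overt toxicity.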

[13] = read-out: Monokine induced gamma interferon (MIG), CXCL9 (gene 4283); assay: BSK_SAg_MIG: BioMAP Diversity Plus: SAg Assay for Monokine induced gamma interferon (MIG) Biomarker Activity (AID 2283092); details: primary human HUVEC with PBMC; actives raise or lower the signal
Summary of the method: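 Endothelial cells and PBMC were co-cultured, exposed to test chemicals, and sampled 24 h later. MIG was measured by ELISA, and responses were fitted in both directions relative to DMSO.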

Sequence of Tumor necrosis factor (Homo sapiens) (P01375 whole entry, looked up): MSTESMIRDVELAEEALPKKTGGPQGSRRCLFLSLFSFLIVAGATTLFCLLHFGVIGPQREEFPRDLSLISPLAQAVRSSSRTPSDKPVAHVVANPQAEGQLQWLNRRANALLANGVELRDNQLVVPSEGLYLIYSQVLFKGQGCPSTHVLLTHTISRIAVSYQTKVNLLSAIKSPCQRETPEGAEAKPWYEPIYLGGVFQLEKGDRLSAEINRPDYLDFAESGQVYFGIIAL
Sequence of E-selectin (Homo sapiens) (P16581 whole entry, looked up): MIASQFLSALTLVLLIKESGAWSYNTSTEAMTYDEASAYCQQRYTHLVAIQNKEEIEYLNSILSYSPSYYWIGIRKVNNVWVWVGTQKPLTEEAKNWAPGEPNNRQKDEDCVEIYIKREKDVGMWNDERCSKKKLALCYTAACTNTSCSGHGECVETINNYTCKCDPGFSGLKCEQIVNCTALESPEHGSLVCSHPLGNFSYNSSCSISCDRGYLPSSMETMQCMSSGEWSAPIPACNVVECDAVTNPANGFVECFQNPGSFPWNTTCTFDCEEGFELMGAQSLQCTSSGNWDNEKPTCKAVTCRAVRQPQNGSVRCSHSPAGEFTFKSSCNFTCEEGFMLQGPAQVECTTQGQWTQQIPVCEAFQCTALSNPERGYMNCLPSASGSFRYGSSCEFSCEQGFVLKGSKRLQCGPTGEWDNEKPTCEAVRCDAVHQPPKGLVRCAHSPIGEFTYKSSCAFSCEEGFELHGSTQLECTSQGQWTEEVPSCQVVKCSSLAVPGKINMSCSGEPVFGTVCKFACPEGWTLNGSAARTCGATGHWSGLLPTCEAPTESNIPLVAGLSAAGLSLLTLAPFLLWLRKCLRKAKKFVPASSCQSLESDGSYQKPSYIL

For `CCCCCOC(=O)c1ccccc1C(=O)OCCCCC`, the outcome [1] was “inactive”, the AC50 [2] was 17.7 µM (active) and the AC50 [3] was 26.5 µM (active). The outcome [4] was “inactive”, the AC50 [5] was 20 µM (active) and the AC50 [6] was 20 µM (active). The AC50 (CD38, CD38 (gene 952)) was 31.6 µM (active), the AC50 (CD40, CD40 (gene 958)) was 24.8 µM (active) and the AC50 (CD69, CD69 (gene 969)) was 20 µM (active). The outcome [7] was “inactive”, the outcome [8] was “inactive” and the AC50 [9] was 30.8 µM (active). For the same compound, the AC50 [10] was 31.9 µM (active) and the AC50 [11] was 32.4 µM (active).
In the case of `O=[N+]([O-])c1ccc(Oc2ccc(Cl)cc2Cl)cc1`, the AC50 [1] is reported as 25.7 µM (active), the outcome [2] is reported as “inactive” and the AC50 [3] is reported as 31.1 µM (active). For the same compound, the outcome [4] was “inactive”, the outcome [5] was “inactive” and the outcome [6] was “inactive”. For the same compound, the AC50 (CD38, CD38 (gene 952)) was 29.8 µM (active), the AC50 (CD40, CD40 (gene 958)) was 20 µM (active) and the outcome (CD69, CD69 (gene 969)) was “inactive”. The AC50 [7] was 29.1 µM (active), the outcome [8] was “inactive” and the AC50 [9] was 33.9 µM (active). For the same compound, the AC50 [10] was 32 µM (active) and the outcome [11] was “inactive”.
For `OCCOCCO`, the outcome [1] was “inactive”, the outcome [2] was “inactive” and the outcome [3] was “inactive”. For the same compound, the outcome [4] was “inactive”, the outcome [5] was “inactive” and the outcome [6] was “inactive”. For the same compound, the outcome (CD38, CD38 (gene 952)) was “inactive”, the outcome (CD40, CD40 (gene 958)) was “inactive” and the outcome (CD69, CD69 (gene 969)) was “inactive”. The outcome [7] was “inactive”, the outcome [8] was “inactive” and the outcome [9] was “inactive”. For the same compound, the outcome [10] was “inactive” and the outcome [11] was “inactive”.
In the case of `N#CC(Br)Br`, the outcome [1] is reported as “inactive”, the outcome [2] is reported as “inactive” and the outcome [3] is reported as “inactive”. For the same compound, the outcome [4] was “inactive”, the outcome [5] was “inactive” and the outcome [6] was “inactive”. For the same compound, the outcome (CD38, CD38 (gene 952)) was “inactive”, the outcome (CD40, CD40 (gene 958)) was “inactive” and the outcome [7] was “inactive”. The outcome [12] was “inactive”, the outcome [13] was “inactive” and the outcome [8] was “inactive”. For the same compound, the outcome [9] was “inactive”, the outcome [10] was “inactive” and the outcome [11] was “inactive”.
